This passage reports AC50 results from PubChem BioAssay AID2284168 (EPA ToxCast).

The source made the active and inactive calls. The calls were made as follows: active = hit-call score of the fitted dose curve at least 0.9, where 1 is the maximum; inactive = score below 0.9.

This experiment deals with human Opioid Receptor delta (DOP) Agonism, OPRD1 (gene 4985) (UniProt P41143). The experiment is described as follows: ERF_FR_GPCR_hOPRD1: Eurofins (ERF) G Protein-Coupled Receptor (GPCR) Radioligand Binding LeadHunter Assay for human Opioid Receptor delta (DOP) Agonism. How it is done: ERF_FR_GPCR_hOPRD1 is a biochemical, single-readout assay that uses extracted gene-proteins in a cell-free assay. Measurements were taken 1 hour after chemical dosing in a 96-well plate. See delta (DOP) Human Opioid GPCR Binding (Agonist Radioligand) Assay, Cerep.ERF_FR_GPCR_hOPRD1 is an assay component calculated from the ERF_FR_GPCR_hOPRD1 assay. It is designed to measure radioligand binding using a type of binding reporter as detected by scintillation counting with radiometry technology.Data from the assay component ERF_FR_GPCR_hOPRD1 was analyzed at the assay endpoint, ERF_FR_GPCR_hOPRD1, in the positive analysis fitting direction relative to DMSO as the negative control and baseline of activity. Using a type of binding reporter, gain-of-signal activity can be used to understand changes in binding as they relate to gene OPRD1. To generalize the intended target to other relatable targets, this assay endpoint is annotated to the gpcr intended target family, where the subfamily is opioid.
Chain of human Opioid Receptor delta (DOP) Agonism, OPRD1 (gene 4985) (P41143 whole entry, looked up): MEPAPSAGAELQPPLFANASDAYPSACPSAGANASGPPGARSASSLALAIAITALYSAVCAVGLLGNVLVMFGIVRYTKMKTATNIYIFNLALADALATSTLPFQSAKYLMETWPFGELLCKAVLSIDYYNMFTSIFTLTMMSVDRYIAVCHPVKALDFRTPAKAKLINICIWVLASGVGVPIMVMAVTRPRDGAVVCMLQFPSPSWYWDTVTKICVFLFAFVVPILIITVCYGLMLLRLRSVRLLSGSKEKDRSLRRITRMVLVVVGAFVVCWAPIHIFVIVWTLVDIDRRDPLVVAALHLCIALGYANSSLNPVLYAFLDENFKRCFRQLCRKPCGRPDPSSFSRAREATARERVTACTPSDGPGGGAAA
Human cells are incubated for 60 minutes at room temprature with [3H]DADLE ligand (0.5 nM) and DPDPE as control inhibitor. Test Sample Requirements: Minimum for 1) Screen: 60 ul of 10 mM stock -OR- 1 mg (pre-weighed) for 10 uM final testing. 2) Dose Response: 90 ul of 10 mM stock -OR- 1 mg (pre-weighed) for a top concentration at 10 uM.
Take `O=C(/C=C/c1ccc(O)cc1)CC(=O)/C=C/c1ccc(O)cc1`: the AC50 – broadly, the concentration at which the activity in the assay is half-maximal – is 1500 nM (active).
